# In the supplement of paper PMC3334620:
# The full ranking holds about 33,000 sequences; the median of “E-score (-0.5 to 0.5)” is about -0.015, and the highest 2% start at about 0.3. The sample as a whole holds a higher share of the highest values than the screen did.
# Target: T1, Abf1 (UniProt P14164)
# T1 sequence: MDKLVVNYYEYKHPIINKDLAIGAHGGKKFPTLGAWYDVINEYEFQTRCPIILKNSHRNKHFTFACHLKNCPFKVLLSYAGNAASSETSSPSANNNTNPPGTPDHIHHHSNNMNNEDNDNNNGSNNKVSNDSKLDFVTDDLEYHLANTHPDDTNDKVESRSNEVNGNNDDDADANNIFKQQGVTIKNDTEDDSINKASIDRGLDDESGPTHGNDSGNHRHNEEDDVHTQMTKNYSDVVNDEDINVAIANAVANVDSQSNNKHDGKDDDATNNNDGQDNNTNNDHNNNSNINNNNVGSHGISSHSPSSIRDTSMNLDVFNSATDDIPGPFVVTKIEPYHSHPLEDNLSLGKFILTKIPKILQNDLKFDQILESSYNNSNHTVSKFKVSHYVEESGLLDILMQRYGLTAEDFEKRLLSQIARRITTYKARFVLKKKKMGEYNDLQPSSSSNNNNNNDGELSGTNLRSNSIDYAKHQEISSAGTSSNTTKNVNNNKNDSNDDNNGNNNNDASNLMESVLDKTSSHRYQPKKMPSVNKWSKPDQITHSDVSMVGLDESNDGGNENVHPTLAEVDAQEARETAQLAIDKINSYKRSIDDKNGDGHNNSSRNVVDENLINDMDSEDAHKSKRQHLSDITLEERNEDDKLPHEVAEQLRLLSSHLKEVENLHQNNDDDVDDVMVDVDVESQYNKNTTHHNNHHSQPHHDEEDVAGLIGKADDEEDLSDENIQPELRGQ
# Assay: PBM E-score (8-mer binding enrichment) (E-score (-0.5 to 0.5)); higher = stronger / more preferred TF binding
# Settings: protein concentration: 200 nM; construct: GST-full length
# Protocol: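 Universal 'all 10-mer' protein binding microarrays (Agilent AMADID 015681) probed with GST-tagged S. cerevisiae TFs (full-length or DBD) made by in vitro transcription/translation (PURExpress), about 100-200 nM. Bound TF was detected with fluorescent anti-GST. Each ungapped 8-mer (which stands for itself and its reverse complement) is scored by the PBM enrichment score (E-score), a modified Wilcoxon-Mann-Whitney statistic from -0.5 to +0.5, computed with the Universal PBM Analysis Suite. Scale: above 0.35 generally sequence-specific binding.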
row,Sequence,PBM E-score
1,ACGTCACT,0.39
2,CGGACGCC,-0.0127
3,TACAACCA,-0.0973
4,CGGCATAG,0.0597
5,AGAATGAA,0.144
6,CCCAAAGG,-0.158
7,ACACAAAC,0.0247
8,GGACGTCA,0.0888
9,AAATTCGG,0.0545
10,ACCTTTAC,-0.0849
11,GTCATTTA,0.313
12,GGGACGTA,0.159
13,AGGACCCC,-0.0335
14,TAGACGAA,0.338
15,AACGATCA,0.24
16,CGTGACGC,0.152
17,TACGGCGA,0.313
18,ACTCATCC,0.227
19,AACTCTAT,-0.096
20,AAAACGAG,0.0711
21,ACAGTGTC,-0.155
22,CTATAATA,-0.0104
23,AATAAATA,0.32
24,AGTTACGG,0.0796
25,ATTGTCAA,-0.0577

row,Sequence,PBM E-score
1,GTGACAGA,0.359
2,CGAAGGCA,-0.148
3,GTTGATAA,0.199
4,AGCACGGC,0.0922
5,ACGAAAGC,0.356
6,CCCCGGAC,-0.105
7,AATAACGG,0.126
8,ATAGTATG,0.161
9,CAAGATCA,0.16
10,CATATACC,-0.0104
11,CACGACCG,-0.0182
12,CTTGCATA,0.0552
13,GGTACGGA,0.13
14,TGCGAAAA,0.175
15,TAACGACA,0.31
16,ATACGGAG,0.0972
17,CTGATATC,0.0641
18,CTTGGGGC,-0.247
19,AATTCCGT,0.115
20,CCGTGAAA,0.381
21,CGACTATA,0.129
22,AGTACGAC,0.18
23,GTTAACGA,0.252
24,TGACAAAA,0.304
25,GTAGCCCA,0.0106

row,Sequence,PBM E-score
1,GATTGGGA,-0.197
2,TCGCACGA,0.317
3,ATTCGTGA,0.15
4,CCTCGTGC,0.00335
5,CAATGCGG,-0.281
6,ATGTGACA,0.288
7,GATACGGA,0.279
8,AATATCAT,0.391
9,ATCATGTA,0.208
10,ATAAGGCA,0.14
11,ACGTGATG,0.215
12,ACGACCTG,0.0542
13,CGTACGAA,0.447
14,GGGCTATA,-0.0762
15,ACGATGAT,0.322
16,GCGTGAGA,0.168
17,AAAGAGAG,-0.214
18,CTTGTGGA,-0.249
19,ACCATCCC,-0.155
20,TGCCTCAA,-0.124
21,ACTCGTAT,0.305
22,AAAATGGC,0.0419
23,ACCTCATA,0.195
24,GAGATCAC,0.347
25,AAGTACGA,0.151

row,Sequence,PBM E-score
1,GCGCAACA,-0.123
2,CACACGAC,0.295
3,AAACGATC,0.286
4,GCATACGC,-0.149
5,GGTATAAC,0.0343
6,TAATGACA,0.376
7,ACCGGACC,-0.113
8,CTGACGTC,0.137
9,GATAAATA,0.257
10,TCATGAAA,0.00026
11,ACGTCGAA,0.163
12,GGAAGTGA,0.329
13,CAAAATGA,0.275
14,TACGACAA,0.298
15,CTCATCAC,0.217
16,GTGGAGAA,0.0678
17,CTGATACA,0.0567
18,CAACGACA,0.208
19,CGTCCAGC,-0.0241
20,AGTATAAA,0.252
21,TGACTTAA,0.061
22,GATGGTGA,0.0135
23,CCGTGCAA,0.334
24,AATCGTGA,0.175
25,ATAAGTGC,0.0214

row,Sequence,PBM E-score
1,GAATGCCC,-0.0158
2,CTCTCTGA,-0.149
3,AATCACGC,0.127
4,ACGATGAC,0.264
5,AGATGATG,0.216
6,TCGAGCAA,0.1
7,GCGACCAC,0.134
8,CCGAGGTC,-0.0891
9,CATCCCCG,-0.108
10,GTCGTATA,0.402
11,TGACGTCA,0.314
12,AACCGTCT,-0.0069
13,CGTGTAAA,0.314
14,ACTTACGA,0.325
15,GGAGGAAA,-0.252
16,CATCACTC,0.385
17,ATGACACA,0.266
18,ATCTCGCG,0.206
19,CCCACGAA,0.316
20,CAGGCACC,-0.178
21,CCACGATC,0.335
22,GAGGTATC,0.047
23,CATTATCC,0.262
24,ACGATAAG,0.243
25,CACCGTAG,0.0588

row,Sequence,PBM E-score
1,CGTGGTAC,0.161
2,AATTTGCC,-0.136
3,AGGTAATG,0.0091
4,CTTCGACC,-0.0331
5,ACATATCG,0.118
6,TCGGTGCA,-0.0272
7,CGCCGTAG,0.209
8,CTACGTCA,0.146
9,CTCACTAC,0.203
10,ATTTTTGC,0.113
11,GGACGAGA,0.145
12,GTGGACAC,-0.0874
13,AGAGTGTG,-0.158
14,ACATTGAA,0.0551
15,ACACGGCG,0.305
16,AACGTGCA,0.0844
17,CCGTATCA,0.28
18,AATCATAT,0.191
19,ATGATAAG,0.291
20,AGTTCGGG,0.0167
21,ACGACAGA,0.308
22,GAAATTCC,-0.102
23,CGACGCGA,-0.0138
24,CTGACAAC,-0.0598
25,ATCATTTC,0.312

row,Sequence,PBM E-score
1,ATTCGTCC,0.296
2,GGCCATCA,-0.255
3,GGATAAAA,0.158
4,ATATCGCA,0.144
5,GACCTGGC,-0.0415
6,ATTGATCA,0.267
7,ATTATACA,0.0365
8,ATCATTCA,0.278
9,AGCACTTC,0.0874
10,GCTACAGA,-0.126
11,ACGGGTCC,0.142
12,GACATCAC,0.352
13,AATGATCA,0.347
14,AATAAGCG,-0.0622
15,ACAATGAC,0.107
16,GTGATCAC,0.386
17,CAACCGCA,-0.0837
18,CCACGAAA,0.216
19,ATAACGAG,0.24
20,GATATCAA,0.207
21,TGATAACA,0.341
22,AGTCGTGA,0.249
23,ATCTGTCA,0.212
24,GCAATTCA,-0.0514
25,GAAACCAC,-0.124

row,Sequence,PBM E-score
1,AATTGTCC,-0.0973
2,CAGCGATA,0.16
3,AACCTGGC,-0.112
4,CAATACGA,0.281
5,ATGTCACC,0.429
6,CACAGTGA,0.109
7,ACGGCAAT,0.277
8,GCCACTAA,-0.149
9,AGTCGTCC,0.142
10,TAAGATCA,0.314
11,CCCATTTA,-0.0213
12,AGGGTGAA,-0.209
13,AGCCGTAC,0.238
14,AGCGCCAG,-0.0266
15,CGTACTCC,0.203
16,GTAAGTGA,0.208
17,CGTACGAG,0.343
18,ATCATCAT,0.376
19,AGCGGTAC,-0.161
20,CAGACTCA,-0.218
21,ACGATCGC,0.265
22,TCAACGCA,-0.00848
23,ATCGTCTC,0.25
24,GTTGACGA,0.21
25,GCGACAAA,0.215

row,Sequence,PBM E-score
1,AGACGACA,0.264
2,AAAATGAG,0.0916
3,GTAGGGTA,0.0591
4,CCCACGAG,0.0399
5,AGTGGATC,-0.0658
6,ATGATGTA,0.272
7,ACGACCAG,0.301
8,GATTGGTA,0.109
9,AACCGTCC,-0.0986
10,AGGTGATA,0.357
11,GGGGAATA,-0.112
12,GGAGTGAA,-0.0623
13,CTTGATAA,0.138
14,GCACACAA,-0.00644
15,AACGGCGC,0.123
16,ATGTTCGC,0.00598
17,CATACGCC,-0.00293
18,GTGATATA,0.395
19,TGTGTGAA,-0.234
